These results are taken from PubChem BioAssay (NCI).

This is part of a sample that, as a whole, favours compounds with a hit. Of some 83,000 tested, about 20% had one in any assay.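 Growth was measured after 48 h exposure to one concentration of compound in 96-well plates. Values under 10 count as active.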 Active and inactive are the calls of the source.

The test system of the assay is MDA-MB-468 breast. The assay can be described thus: NCI-60 one-dose screen, 48 h (100 = growth as untreated, 0 = no growth, -100 = all killed). The conditions noted are these: 10 µM unless noted.
For the compound `CCCCn1c(-c2cccc(OC)c2)nc2cc(OC)c(OC)cc2c1=O`, the growth is 107% (inactive).

Take `CS(=O)(=O)Nc1ccc([N+](=O)[O-])cc1Oc1ccccc1`: the growth is 100% (inactive).

For the compound `CC(C)Cc1ccc([C@H](C)C(=O)O)cc1`, the growth was 113% (inactive).

Turning to `Cc1ccc(/C=C(\C#N)C(=O)Nc2ncc(Cc3cc(Cl)ccc3Cl)s2)o1`, the growth is 69.6% (inactive).

`O=C1CCN2C(=O)Nc3ccccc3C2C1` (stereo not given): the growth is 109% (inactive).

`C(=C(\C1=NCCN1)n1cnc2ccccc21)/c1cccc2ccccc12`: the growth was 80.6% (inactive).

As for `O=C(Nc1ccc(Cl)cc1)Nc1ccccc1CNc1nc(Nc2ccc(OCCN3CCCC3)cc2)ncc1Cl`, the growth is -57.4% (active).

Take `COc1ccc(Cn2cc3c(c2-c2cc(OC)c(OC)c(OC)c2)CCc2cnoc2-3)cc1`: the growth was 4.09% (active).

Regarding `CCCCSC1=C(Cl)CN(c2ccccc2)C1=O`, the growth is 84.6% (inactive).

With `COc1ccc(/C=c2\c(=O)n(-c3ccccc3)c3nn4c(=O)c(=O)[nH]nc4n23)cc1`, the growth was 112% (inactive).

`CC(C)(C)Nc1nc2c(OCCc3ccccc3)cccn2c1-c1cccc(F)c1`: the growth was -30.8% (active).

Consider `COc1ccc2c(O)c(/C=C3\N=Nc4ccccc43)oc2c1C[C@@H]1CCNC[C@H]1F`, for which the growth is 74.4% (inactive).

Take `COc1cc(/C=C/C(=O)c2ccc(NC(=O)CSc3nnc(-c4ccc(Cl)cc4)n3-c3ccccc3)cc2)cc(OC)c1OC`: the growth was 72.9% (inactive).

On to `Cc1ccc(C(=O)Nc2ccc(CNCCN3CCNCC3)c(C(F)(F)F)c2)cc1C#Cc1cnc2cccnn12`, for which the growth is -83% (active).

In the case of `Cn1cc(-c2nn3cc(-c4cccnc4)nc3s2)c2ccccc21`, the growth is -2.67% (active).

Consider `Clc1cc(Cl)cc(-c2cnc3nonc3n2)c1`, for which the growth is 82% (inactive).

As to `COc1ncc(-c2ccc3ncnc(Nc4cccc(Cl)c4)c3c2)cc1NS(=O)(=O)C1CC1`, the growth was -43.9% (active).

As for `COc1cc2c(c(OC)c1OC)C(=O)CC(c1cccc(C(=O)Nc3cccc(Br)c3)c1)O2` (stereo not given), the growth was 71% (inactive).

On to `Cc1nc2c(c(=O)[nH]1)OCN(Cc1ccccc1)C2`, for which the growth was 108% (inactive).

Regarding `O=C1[C@@H]2Cc3c([nH]c4ccccc34)[C@H](c3c(Cl)cccc3Cl)N2C(=O)CN1C1CCN(CC2CCCCC2)CC1`, the growth was 47.8% (inactive).

With `CC1Cc2c(Cl)ncnc2N(C)c2ccc(Cl)cc21` (stereo not given), the growth is -35.8% (active).

On to `CCC(CC(C)C)Nc1ccc(NC(CC)CC(C)C)cc1` (stereo not given), for which the growth was 71.3% (inactive).

On to `N#CC(C#N)N=Nc1cc(Cl)ccc1Cl`, for which the growth is 120% (inactive).

Regarding `C=C[C@@H]1CCC/C=C/[C@@H]2C[C@H](O)C[C@H]2[C@H](O)/C=C/C(=O)O1`, the growth was -46.6% (active).

Take `CN1C(=O)C(C2=NNC(c3ccccc3C(=O)O)C2)C(=O)N(C)C1=O` (stereo not given): the growth is 96.4% (inactive).

Turning to `COc1cc2c(c(OC)c1OC)-c1ccc(OC)c(=O)cc1[C@@H](NC(=O)CCl)CC2`, the growth was -5.69% (active).

In the case of `O=[N+]([O-])c1cccc([I+]c2ccccc2)c1`, the growth was 20.2% (inactive).

Consider `CC/C=C(\C)C(CCC)(CN=O)C(=O)OCC` (stereo not given), for which the growth was 113% (inactive).

On to `COc1ccc2cc(-c3nc4ccc(C)cn4c3NCc3ccco3)c(=O)[nH]c2c1`, for which the growth was 67.1% (inactive).

`N#CC1c2ccccc2C=CN1C(=O)CCCl` (stereo not given): the growth is 24.2% (inactive).

Regarding `COc1ccc(/C=N/NC(=O)c2cnn3c2NC(c2ccccc2)C3)cc1OC` (stereo not given), the growth is 34.8% (inactive).

In the case of `OCC(Nc1ncnc2ccc(-c3cnc4cnccn34)cc12)c1ccccc1` (stereo not given), the growth was -2.48% (active).

`Cn1cc(-c2csc(-c3cn(C(=O)OC(C)(C)C)c4ccccc34)n2)c2cccnc21`: the growth is -8.84% (active).

As to `O=C(c1ccccc1)[C@@H](c1ccccc1)[C@]1(O)C(=O)Nc2ccccc21`, the growth is 102% (inactive).

Regarding `O=S(=O)(Cc1ccccc1)c1nc2ccccc2s1`, the growth was 76.8% (inactive).

Consider `CN(C)CCCCNc1ccc(NCCCCN(C)C)c2c1C(=O)c1c(O)ccc(O)c1C2=O`, for which the growth is 96.8% (inactive).

As to `COc1ccc(/C=C(/C(=O)N2CCN(c3ccccc3)CC2)c2cc(OC)c(OC)c(OC)c2)cc1N`, the growth is 11.7% (inactive).

For the compound `COc1cc2c(c(OC)c1OC)C(=O)CC(c1cccc(NC(=O)c3ccccc3Br)c1)O2` (stereo not given), the growth was 85.1% (inactive).

In the case of `Cc1ccc(C(=O)c2ccc(CC(=O)N=Nc3c(O)[nH]c4ccc(Br)cc34)n2C)cc1`, the growth was 96.6% (inactive).

As to `CCCCN(CCCC)c1ccc(C(=O)O)cc1`, the growth was 101% (inactive).
